One assay has as its system MCC-13. Put plainly: qHTS assay to identify novel small-molecules to repurpose for Merkel cell carcinoma treatment (AID 1296009). Note: nearly all actives have a fitted effect of over 60% in size. Conditions: MCC and control cell lines, CellTiter-Glo viability, 72 h; series mostly up to 46 µM. The essentials: (§1)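 Viability readout: ATP luminescence (CellTiter-Glo) after 72 hr drug exposure at 37 degree celsius. Dose-response format was 8 points for NPC and 11 points for MIPE; data normalized to in-plate controls.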
In general terms: Quantitative high-throughput screening tests each substance at several concentrations.

The test system of a further assay is MKL-1. The description is as above. The conditions noted are these: MCC and control cell lines, CellTiter-Glo viability, 72 h; series mostly up to 46 µM. The gist of the method: as §1
Background: In ATP-based viability assays light output follows the ATP content of the culture.

A further assay relates to UISO. Described as above. Conditions: MCC and control cell lines, CellTiter-Glo viability, 72 h; series mostly up to 46 µM. The essentials: as §1
In the next assay the test system is WaGa. Described as above. The conditions noted are these: MCC and control cell lines, CellTiter-Glo viability, 72 h; series mostly up to 46 µM. The essentials:
as §1

The subject of another assay is MKL-2. The assay is described as above. The conditions noted are these: MCC and control cell lines, CellTiter-Glo viability, 72 h; series mostly up to 46 µM. The essentials: as §1
For another assay, the system named is C33A. Put plainly: Primary qHTS to identify gynecologic anti-cancer compounds using libraries of approved drugs and bioactive compounds (AID 1345084). Note: nearly all actives have a fitted effect of over 55% in size. Conditions: Gynecologic cancer cell panel viability, ATPlite luminescence, 48 h; series mostly up to 57.5 µM. The gist of the method:
(§2)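 Luminescence from the ATPlite ATP-monitoring reagent indicates viable cell number; lower signal means cytotoxicity. Cells received compound 16 h after seeding and were exposed for 48 h across five concentrations.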

Another assay relates to CASKI. The assay is described as above. Conditions: Gynecologic cancer cell panel viability, ATPlite luminescence, 48 h; series mostly up to 57.5 µM. The gist of the method:
as §2

Another assay deals with MCC-26. Kind of assay: qHTS assay to identify novel small-molecules to repurpose for Merkel cell carcinoma treatment (AID 1296009). Note: nearly all actives have a fitted effect of over 60% in size. Conditions: MCC and control cell lines, CellTiter-Glo viability, 72 h; series mostly up to 46 µM. The gist of the method:
as §1

Inconclusive results are not listed. Active and inactive are the calls of the source. Calls come from the whole dose curve; as a rule, active = well fitted curve in the direction sought with a large enough effect; inconclusive = small, poorly fitted or top-dose-only effect, or another doubt; inactive = no such curve, though single readings can be large; an effect the other way counts as inactive or inconclusive.
Potency is the fitted concentration of half-maximal effect.

On to `C=CCNc1c(O)cc2c(O)c1C[C@@H](C)C[C@H](OC)[C@@H](O)[C@@H](C)C=C(C)[C@H](OC(N)=O)[C@@H](OC)C=CC=C(C)C(=O)N2`, for which the Potency in the assay with MCC-13 was 5900 nM (active); with MKL-1 it was 11800 nM (active); in the assay on UISO, 2350 nM (active); in the assay on WaGa, 2090 nM (active).
As to `CCOC(=O)N1CCN([N+]([O-])=NOc2ccc([N+](=O)[O-])cc2C#N)CC1`, the Potency with MCC-13 was 2640 nM (active); in the assay on MKL-1, 1660 nM (active); in the assay on MKL-2, 1180 nM (active); with WaGa, 3720 nM (active).
As to `COc1cc(C)c(Sc2cnc(NC(=O)c3ccc(CNC(C)C(C)(C)C)cc3)s2)cc1C(=O)N1CCN(C(C)=O)CC1` (stereo not given), the Potency entry in the assay with MCC-13 is “inactive”. Further, the values for the Potency with MKL-1, with UISO and in the assay on WaGa were 20900 nM (active), 18700 nM (active) and 16600 nM (active), respectively.
`c1ccc2c(Oc3nc(Nc4ccc(N5CCOCC5)cc4)c4ncn(C5CCCCC5)c4n3)cccc2c1`: the Potency entry in the assay with MCC-13, in the assay on MKL-1, with MKL-2, in the assay on UISO, in the assay with WaGa and in the assay with C33A was “inactive” in each case. Moreover, the Potency result in the assay with CASKI is “inactive”.
Regarding `O=C(O)C[C@H](O)C[C@H](O)C=Cc1c(C2CC2)nc2ccccc2c1-c1ccc(F)cc1`, the Potency with MCC-13 was 5900 nM (active); with MKL-1, 5900 nM (active); with MKL-2, 3320 nM (active); with UISO it was 2350 nM (active); with WaGa, 7430 nM (active).
For `Cc1noc(-c2ccc(CSCCC(=O)O)cc2)c1NC(=O)OC(C)c1ccccc1Cl` (stereo not given), the Potency entry in the assay on MCC-13, with MKL-1, in the assay on MKL-2, in the assay with UISO and in the assay on WaGa was “inactive” throughout.
In the case of `CCC(C=C[C@@H]1OC(=O)C=C[C@H]1C)=C[C@H](C)CC=CC(C)=C[C@@H](C)C(=O)[C@@H](C)[C@H](O)[C@@H](C)CC(C)=CC(=O)O`, the Potency with MCC-13 was 98.4 nM (active); in the assay with MKL-2, 4.9 nM (active); with UISO, 22 nM (active).
With `CCN(CC)CCCCNc1ncc2c(n1)N(C)C(=O)N(c1c(Cl)c(OC)cc(OC)c1Cl)C2`, the Potency entry in the assay with MCC-13, with MKL-1 and in the assay with WaGa was “inactive” throughout.
Turning to `COc1ccc2c(c1OC)C(=O)OC2[C@H]1c2c(cc3c(c2OC)OCO3)CCN1C` (stereo not given in full), the Potency is 2960 nM (active) with MCC-13 and 469 nM (active) with UISO. In the assay with MKL-2, the Potency entry was “inactive”.
With `CCS(=O)(=O)Nc1ccc2[nH]c(O)c(C(=Nc3ccc(CN4CCCCC4)cc3)c3ccccc3)c2c1`, the Potency was 5260 nM (active) in the assay with MCC-13 and 20900 nM (active) with UISO. Moreover, in the assay with MKL-2, the Potency entry is “inactive”.
As to `CCOC(=O)C1=C(C)NC(=S)NC1c1cccc(O)c1` (stereo not given), the Potency in the assay on MCC-13 was 1480 nM (active); in the assay with UISO, 148 nM (active); in the assay with WaGa, 52.6 nM (active). In addition, in the assay on MKL-2, the Potency result is “inactive”.
Consider `O=C(CCCCCCC(=O)Nc1cccnc1)NO`, for which the Potency was 26400 nM (active) in the assay on MCC-13; 7430 nM (active) in the assay on MKL-1; 1870 nM (active) in the assay with MKL-2; 13200 nM (active) in the assay with UISO; 2350 nM (active) with WaGa.
For `O=C(C[C@@H]1CC=CCCC(=O)O[C@H](c2ccccc2)CNC1=O)NCc1ccc(Cl)cc1` the same measures were “inactive”, “inactive”, “inactive”, “inactive” and “inactive”.
On to `C=CC(=O)Nc1ccc2ncnc(Nc3ccc(OCc4cccc(F)c4)c(Cl)c3)c2c1`, for which the Potency is 3720 nM (active) in the assay with MCC-13, 118 nM (active) with MKL-1, 33.2 nM (active) in the assay on WaGa and 14100 nM (active) with CASKI.
On to `N#CNC(=NCCCCCCOc1ccc(Cl)cc1)Nc1ccncc1`, for which the Potency in the assay on MCC-13 was 37.2 nM (active); in the assay on MKL-1 it was 1.2 nM (active); in the assay with UISO, 5.9 nM (active); in the assay with WaGa it was 3.3 nM (active). The Potency entry in the assay with MKL-2 was “inactive”.
For `NC[C@H]1O[C@H](O[C@H]2[C@@H](O)[C@@H](O[C@H]3O[C@H](CO)[C@@H](O)[C@H](N)[C@@H]3O)[C@H](N)C[C@@H]2N)[C@H](N)C[C@H]1O` the same measures were “inactive”, “inactive”, “inactive”, “inactive” and “inactive”.
Consider `Cc1cnc(NC(=O)Nc2cc(Br)c(C)cc2OC[C@@H]2CNCCO2)cn1`, for which the Potency entry in the assay with MCC-13, in the assay on MKL-2 and in the assay with WaGa was “inactive” throughout.
For `Cc1cnc(Nc2ccc(CN3CCOCC3)cc2)nc1Nc1cccc(S(=O)(=O)NC(C)(C)C)c1`, the Potency was 13200 nM (active) in the assay with MCC-13, 11800 nM (active) with MKL-1, 10500 nM (active) with WaGa and 8910 nM (active) with CASKI.
Regarding `CN[C@@H]1C[C@H]2O[C@@](C)([C@H]1OC)n1c3ccccc3c3c4c(c5c6ccccc6n2c5c31)C(=O)N[C@H]4O`, the Potency is 332 nM (active) with MCC-13, 5260 nM (active) with MKL-1, 1870 nM (active) in the assay on UISO and 1320 nM (active) in the assay with WaGa.
Turning to `O=C1NC(=O)[C@@H](c2cn3c4c(cccc24)CCC3)[C@H]1c1c[nH]c2ccccc12`, the Potency in the assay with MCC-13 is 3320 nM (active); in the assay with MKL-2 it was 23500 nM (active); in the assay on UISO, 1180 nM (active).
As to `C[C@]12CC[C@@H]3c4ccc(O)cc4CC[C@H]3[C@H]1CC[C@H]2O`, the Potency result in the assay on MCC-13 and with MKL-2 was “inactive” throughout.
With `CC(C=CC(=O)NO)=C[C@@H](C)C(=O)c1ccc(N(C)C)cc1`, the Potency in the assay on MCC-13 is 8330 nM (active); in the assay with MKL-1, 1660 nM (active); in the assay on MKL-2 it was 166 nM (active); with UISO it was 3320 nM (active); in the assay with WaGa, 743 nM (active).
`COC[C@H](NC(=O)c1cnc(C)s1)C(=O)N[C@@H](COC)C(=O)N[C@@H](Cc1ccccc1)C(=O)[C@@]1(C)CO1`: the Potency with MCC-13 is 526 nM (active); with MKL-1, 418 nM (active); in the assay with UISO, 235 nM (active); in the assay on WaGa, 118 nM (active).
As to `Nc1ccn(C[C@@H](CO)OCP(=O)(O)O)c(=O)n1`, the Potency result in the assay on MCC-13, in the assay on MKL-1, in the assay with MKL-2, in the assay with UISO and with WaGa was “inactive” each time.
Consider `O=C(O)CCCCC(CCSCc1ccccc1)SCc1ccccc1` (stereo not given), for which the Potency result with MCC-13, in the assay with MKL-1 and in the assay on UISO was “inactive” each time. In addition, the Potency in the assay on WaGa is 13200 nM (active).
Take `CN(C)c1ccc(C(=O)NCCCCCCC(=O)NO)cc1`: the Potency in the assay with MCC-13 was 4180 nM (active); in the assay with MKL-1, 1660 nM (active); in the assay with MKL-2, 743 nM (active); in the assay with WaGa, 662 nM (active).
On to `O=c1ccn([C@@H]2O[C@H](CO)[C@H](O)[C@@H]2F)c(=O)[nH]1`, for which the Potency result in the assay with MCC-13, with MKL-1, in the assay on MKL-2, in the assay with UISO and in the assay on WaGa was “inactive” each time.
On to `COc1cccc2c1C(=O)c1c(O)c3c(c(O)c1C2=O)C[C@@](O)(C(=O)CO)C[C@@H]3O[C@H]1C[C@H](N)[C@H](OC2CCCCO2)[C@H](C)O1` (stereo not given in full), for which the Potency was 5260 nM (active) in the assay on MCC-13, 2640 nM (active) with MKL-1, 1660 nM (active) in the assay with UISO and 1660 nM (active) with WaGa.
For the molecule `COc1cc(N2CCC(C(N)=O)CC2)ccc1Nc1nc(N)c(Cl)c(Nc2ccccc2S(=O)(=O)C(C)C)n1`, the Potency result in the assay with MCC-13 was “inactive”. For the same molecule, the Potency with UISO was 5900 nM (active); in the assay on WaGa, 16600 nM (active).
Turning to `CO[C@@H]1[C@@H](O)[C@H](O)[C@@H](n2c3c(Cl)cccc3c3c4c(c5c6cccc(Cl)c6[nH]c5c32)C(=O)NC4=O)O[C@@H]1CO`, the Potency in the assay with MCC-26 was 1180 nM (active); in the assay on MKL-1, 332 nM (active); in the assay on MKL-2 it was 935 nM (active); with UISO it was 264 nM (active); in the assay with WaGa, 166 nM (active).
For `CC[C@@]1([C@@H]2O[C@@H]([C@H]3O[C@@](O)(CO)[C@H](C)C[C@H]3C)C[C@H]2C)CC[C@H]([C@]2(C)CC[C@]3(C[C@H](O)[C@@H](C)[C@@H]([C@@H](C)[C@@H](OC)[C@H](C)C(=O)O)O3)O2)O1` the same measures were “inactive”, 512 nM (active), 204 nM (active), 512 nM (active) and 457 nM (active).
As to `FC(F)(F)c1ccc(Nc2nc3ccc(Oc4ccnc(-c5ncc(C(F)(F)F)[nH]5)c4)cc3[nH]2)cc1`, the Potency entry in the assay on MCC-26, with C33A and with CASKI was “inactive” throughout.
As for `O=C(O)c1ccc(Nc2ncc3c(n2)-c2ccc(Cl)cc2C(c2c(F)cccc2F)=NC3)cc1`, the Potency entry in the assay with MCC-26, in the assay with MKL-2, with UISO and with C33A was “inactive” each time.
As for `C[C@H]1[C@@H](OC(=O)CCC(=O)O)O[C@@H]2O[C@@]3(C)CC[C@@H]4[C@H](C)CC[C@@H]1[C@@]24OO3`, the Potency entry with MCC-26 and in the assay with CASKI was “inactive” throughout. Moreover, the Potency in the assay on MKL-1 was 10500 nM (active); with MKL-2 it was 5260 nM (active); with UISO, 4180 nM (active); in the assay with WaGa, 6620 nM (active).
For `CN1CCCN(C(=O)c2cccc(-c3ccc(C=C4C(=O)Nc5ccc(Cl)cc54)o3)c2)CC1`, the Potency entry with MCC-26 was “inactive”. Besides, the Potency in the assay with MKL-1 was 5260 nM (active); with MKL-2 it was 16600 nM (active); in the assay on WaGa, 16600 nM (active).
Turning to `CN(C)CCN1C(=O)c2cccc3cc(N)cc(c23)C1=O`, the Potency result in the assay on MCC-26 was “inactive”. In addition, the Potency with MKL-1 is 14800 nM (active); with MKL-2, 18700 nM (active); in the assay with UISO it was 7430 nM (active); in the assay on WaGa it was 9350 nM (active).
Regarding `O=C(Nc1cccc(Nc2ncc(Br)c(NCCc3cnc[nH]3)n2)c1)N1CCCC1`, the Potency was 11800 nM (active) in the assay with MCC-26, 5900 nM (active) in the assay with MKL-2, 16600 nM (active) in the assay on UISO and 2960 nM (active) in the assay with WaGa.

For the origin of these results see PubChem BioAssay (NCATS).
